Screening data from PubChem BioAssay.
Pf growth 48h: inhibits P. falciparum growth in the first generation, 48 h | P. falciparum luciferase growth in erythrocytes, 48 h | Potency, µM (top dose mostly 28.7 µM), without a hit: at the top dose activity change, negative = inhibition, hits mostly inhibitors | 310,000 compounds, 5.9% hits | AID 504832; also: potency is read from the fitted curve at half-maximal effect; % is scaled to controls: 0 for no effect and ±100 for the full control effect
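A one-generation exposure of luciferase-tagged malaria parasites in RPMI 1640/Albumax erythrocyte culture, 37 C and 5% CO2. Inhibition is inferred from decreased luminescence after adding detection reagent.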
CHX counter: counter-screen hit for Shiga toxin inhibitors, cycloheximide; cell reporter, cycloheximide protein synthesis inhibition counterscreen; max response, %; 300,000 compounds, 12% hits; AID 2314; in the data active = max response mostly above about 13%, no sharp cut-off; inactive = mostly below about 14%; also: read at 38.3 µM for the half of the compounds with a filed dose; 0% is about no effect
Pf growth 96h: P. falciparum growth inhibition at 96 hours | P. falciparum luciferase reporter growth, 96 h | Potency, µM (highest dose often 28.7 µM), without a hit: at the top dose activity change, negative = inhibition, most hits filed as inhibitors | 320,000 compounds, 6.9% hits | AID 504834; also: potency is read from the fitted curve at half-maximal effect; % is scaled to controls: 0 for no effect and ±100 for the full control effect
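P. falciparum expressing integrated firefly luciferase grown in erythrocytes (2% hematocrit, 0.05% parasitemia final) with compounds for 96 hours at 37 C, 5% CO2. Growth inhibition read as loss of luminescence after adding luciferase detection reagent.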
Shiga inhibitor: inhibitors of Shiga toxin in Vero cells; Vero cells, Shiga toxin protein synthesis inhibition reporter; inhibition, % at 38.7 µM; 290,000 compounds, 9.2% hits; AID 2315; in the data active = inhibition mostly above about 28%, no sharp cut-off; inactive = mostly below about 43%; also: 0% is about no effect
The depositor's hits bear a star; i = inactive; ? = inconclusive; · = no result shown; + = active, no number; [ ] = another dose, or the depositor's remark. A selection: hits, their analogues and other compounds. The true share with any hit is near 21%. Unless noted, calls follow the shape of the dose curve; as a rule, active = well fitted inhibition curve with a large enough effect; inconclusive = small, poorly fitted or top-dose-only effect, or another doubt; inactive = no such curve, though single readings can be large or run the other way.

SMILES	Pf growth 48h	CHX counter	Pf growth 96h	Shiga inhibitor
Cc1ccsc1/C=N/NC(=O)C(=O)NCC(C)C	167.4%	41.3*	34.4%	75.9*
COc1ccc(-c2csc(N(C)C(=O)c3ccco3)n2)cc1	97.7%	36.9*	-5.8%	·
COc1ccccc1CN(Cc1cc2cc(C)ccc2[nH]c1=O)Cc1nnnn1Cc1ccco1	11.7µM*	12.6	3.29µM*	53.2*
CCC(C)NC(=O)c1ccc(COc2ccccc2Cl)cc1 (stereo not drawn)	?	15.4*	·	46.1
Cc1cc(O)cc(C)c1NS(=O)(=O)c1ccc2ccccc2c1	6.9%	-9.0	?	3.0
O=C(NCc1ccco1)c1cc(-c2ccccc2)nc2ccccc12	?	23.7*	120.7%	53.1
CC(C)=Cc1oc2ccc([N+](=O)[O-])cc2c1N1CC(C)OC(C)C1 (stereo not drawn)	18.6%	-4.2	5.5%	20.0
S=C(NCCC(c1ccccc1)c1ccccc1)Nc1ccc(Cl)cc1	0.1%	-1.1	42.0%	1.0
CCOC(=O)c1ccc(NC(=O)CN2C(=O)CSCC2=O)cc1	18.2%	10.1	44.2%	-10.3
COc1ccc(OS(=O)(=O)c2c(C)noc2C)cc1	-21.2%	-1.4	0.0%	7.3
c1ccc(N2CCN(c3nc4ccccc4[nH]3)CC2)nc1	155.2%	22.4*	59.4%	49.3*
CC(=O)Nc1ccc(NC(=O)CN(c2ccc(C34CC5CC(CC(C5)C3)C4)cc2)S(C)(=O)=O)cc1	1.9%	-2.7	-16.7%	27.8
CC(=O)c1ccc(NC(=S)NNC(=O)c2ccncc2)cc1	21.6%	15.9*	-26.4%	17.8
O=S(=O)(Nc1ccc(-c2csc(-c3ccccc3)n2)cc1)c1ccccc1	16.0%	0.9	0.657µM*	-4.5
CCOc1cc(/C=C2\SC(=Nc3ccc(F)cc3)N(c3ccc(F)cc3)C2=O)ccc1OCC(=O)O	?	-1.1	?	-7.0
O=C(O)c1ccccc1-c1csc(-c2ccccc2)n1	37.6%	23.3*	49.1%	79.0*
CCc1ccc(CNC(=O)CCn2ccc3cc(S(=O)(=O)N4CCCC4)ccc32)cc1	?	-2.6	-25.2%	11.6
Cc1ccc(/C=N/NC(=O)Cc2cccs2)o1	35.6%	8.0	3.7%	22.7
O=C(CSc1n[nH]c(-c2ccncc2)n1)Nc1ccc(Cl)c(Cl)c1	4.4%	-4.5	0.5%	24.1
CC(=O)Nc1ccc(C23CC4CC(CC(C4)C2)C3)cc1	-11.4%	14.4	67.3%	26.4
Cc1ccc(-c2nnn(CC(=O)N(CC(=O)NC3CCCC3)c3cnc4ccccc4c3)n2)o1	?	0.8	9.28µM*	-15.7
COc1ccc(OC)c(NC(=O)c2cccc(N3C(=O)C4C5C=CC(C6CC56)C4C3=O)c2)c1 (stereo not drawn)	?	15.9	?	-1.4
CCOC(=O)C1=C(OCc2ccc(Cl)cc2)C2C=C(C)C=CC2N=C1 (stereo not drawn)	·	1.1	11.7µM*	-8.2
O=C(Cc1ccc(S(=O)(=O)N2CCOCC2)s1)Nc1nc2c(s1)CCCC2	?	9.4	9.28µM*	3.2
Clc1ccc(CN2CCC(c3nc4ccc(Cl)cc4[nH]3)CC2)cc1	10.4µM*	1.1	?	-15.6
SMILES	Pf growth 48h	CHX counter	Pf growth 96h	Shiga inhibitor
Cc1ccc(/C=C/S(=O)(=O)NCC(=O)OCC(=O)Nc2c(F)cccc2F)cc1	?	·	-28.2%	·
CCN(CC)S(=O)(=O)c1cccc(C(=O)NC(Cc2c[nH]c3ccccc23)c2nnc3n2CCCCC3)c1 (stereo not drawn)	?	13.9	10.4µM*	15.4
CCc1cccc(NC2c3ccccc3C(=O)N2c2cccnc2)c1 (stereo not drawn)	?	-4.0	56.9%	-1.6
CC(C(=O)N1CCOCC1)N1C(=O)c2cccc3cccc(c23)C1=O (stereo not drawn)	4.3%	-0.5	-2.4%	19.8
Cc1ccccc1-n1c(SCc2cc(=O)n3ccccc3n2)nc2[nH]ncc2c1=O	?	-1.0	13.1µM*	-16.0
O=C(CN1C(=O)NC2(CCCCCC2)C1=O)N1CCCCC1	-8.2%	·	-11.2%	·
COc1ccc(Nc2ccc([N+](=O)[O-])cc2[N+](=O)[O-])cc1	14.8%	-7.0	133.6%	-6.3
N#Cc1ccc(NC(=O)COC(=O)CCNS(=O)(=O)c2ccccc2)cc1	18.9%	45.1*	42.0%	11.9
CN1CCN(C(c2ccccc2)c2nnnn2Cc2ccccc2)CC1 (stereo not drawn)	1.4%	-2.1	-21.6%	-5.7
CC(C)Oc1ccc(C(=O)Nc2ccc(NC(=O)c3ccco3)c(Cl)c2)cc1	-0.7%	39.6*	-11.5%	49.9*
Nc1cc(C(F)(F)F)ccc1S(=O)(=O)Nc1cccc2c1NCCC2	·	-7.4	·	-4.3
CC(=O)Oc1c(C)cc(O)c2ccccc12	?	11.7	?	3.8
O=C(NC(=S)Nc1ccc(F)cc1)C1CCCCC1	-27.3%	23.3*	1.9%	89.3*
O=C(CSCc1ccccc1Cl)Nc1ccc2c(c1)OCCO2	114.2%	57.9*	106.5%	95.3*
CNCc1c(OCc2ccc(F)cc2)ccc2ccccc12	14.7µM*	3.6	?	-9.9
CCOc1cc(/C=C/c2ccc3cccc([N+](=O)[O-])c3n2)ccc1O	-15.8%	12.8*	-19.4%	19.2
CCc1ccc([C@@H]2C[C@H]3CN(Cc4ccccc4OC)C(=O)[C@]34CCCN24)cc1	5.86µM*	-1.7	?	-5.2
O=C(NCc1ccccc1)C(c1ccco1)N(C(=O)c1csnn1)c1ccccc1 (stereo not drawn)	-8.0%	-2.2	1.6%	-5.3
Cc1ccc(O)c(C(CC(=O)N2CCCC2)c2ccccc2)c1 (stereo not drawn)	-0.9%	-1.5	0.37µM*	6.2
COc1ccc(C(C(=O)NC2CCCC2)N(C(=O)c2snc(-c3ccc(F)cc3)c2N)c2ccc(F)cc2)cc1 (stereo not drawn)	?	-2.4	-3.5%	-15.1
CN(C)c1ccc(C(=O)OCc2ccc(Br)cc2)cc1	·	15.7	18.3%	67.1*
CC1(C)CC(=O)N(c2cc(Cl)ccc2Cl)C(=O)C1	-5.2%	-1.0	20.5%	2.8
CC(OC(=O)c1cc(S(=O)(=O)N2CCOCC2)ccc1F)C(=O)NC1CCCCC1C (stereo not drawn)	-3.9%	-2.4	5.0%	-2.8
O=C(c1cc(S(=O)(=O)N2CCOCC2)ccc1F)N(CCc1ccccc1)Cc1ccccc1	9.28µM*	·	?	·
COc1ccc(NC(=O)CN(C)C(=O)c2ccc(OCc3ccccc3)c(OC)c2)cc1	8.5%	·	?	·
SMILES	Pf growth 48h	CHX counter	Pf growth 96h	Shiga inhibitor
O=C(Nc1cccc([N+](=O)[O-])c1)c1ccn[nH]1	246.9%	59.6*	?	76.4*
Cc1ccc2[nH]c(=O)c(CN(CCCN3CCOCC3)C(=O)Nc3cccc(Cl)c3)cc2c1	8.28µM*	1.0	0.9%	-4.4
CCOC(=O)C1CCN(C(=O)CNC(=O)c2nn(-c3ccc(OC)c(OC)c3)c(=O)c3ccccc23)CC1	?	20.6*	-13.6%	37.8
Cc1ccccc1CN1C(=O)c2ccccc2S(=O)c2ccc(C(=O)NCCCN3CCOCC3)cc21 (stereo not drawn)	?	-2.0	1.47µM*	-10.8
COc1ccc(NC(=O)C(=O)N/N=C(\C)CC(=O)Nc2cc(C)ccn2)c(OC)c1	19.3%	-0.4	32.3%	7.2
CCC(=O)Nc1ccc(N2CCN(Cc3ccccc3)CC2)cc1	?	25.0	12.8%	-4.9
O=C(Nc1ccc(Br)cc1)c1ccccc1Br	127.7%	55.3*	8.3%	89.8*
Cc1ccc(C(=O)NCCNC(=O)COc2ccccc2Cl)cn1	7.4%	-1.2	7.2%	14.1
